Reference: PubChem BioAssay AID1851 (National Center for Advancing Translational Sciences (NCATS), 2009)
Screen size: about 16,000 compounds; about 5,100 (32%) were called active. Not shown: some 25% with an inconclusive outcome. Calls come from the whole dose curve; as a rule, active = well fitted curve in the direction sought with a large enough effect; inconclusive = small, poorly fitted or top-dose-only effect, or effect the other way; inactive = no such curve, though single readings can be large or run the other way. This is one part of the list.

Each compound was assayed against Cytochrome P450 3A4 (Homo sapiens) (UniProt P08684) (assay: Cytochrome panel assay with activity outcomes). Conditions: recombinant CYP, pro-luciferin dealkylation, luminescence, p450-cyp3a4; series mostly up to 57.1 µM.
Chain of Cytochrome P450 3A4 (Homo sapiens) (P08684 whole entry, looked up): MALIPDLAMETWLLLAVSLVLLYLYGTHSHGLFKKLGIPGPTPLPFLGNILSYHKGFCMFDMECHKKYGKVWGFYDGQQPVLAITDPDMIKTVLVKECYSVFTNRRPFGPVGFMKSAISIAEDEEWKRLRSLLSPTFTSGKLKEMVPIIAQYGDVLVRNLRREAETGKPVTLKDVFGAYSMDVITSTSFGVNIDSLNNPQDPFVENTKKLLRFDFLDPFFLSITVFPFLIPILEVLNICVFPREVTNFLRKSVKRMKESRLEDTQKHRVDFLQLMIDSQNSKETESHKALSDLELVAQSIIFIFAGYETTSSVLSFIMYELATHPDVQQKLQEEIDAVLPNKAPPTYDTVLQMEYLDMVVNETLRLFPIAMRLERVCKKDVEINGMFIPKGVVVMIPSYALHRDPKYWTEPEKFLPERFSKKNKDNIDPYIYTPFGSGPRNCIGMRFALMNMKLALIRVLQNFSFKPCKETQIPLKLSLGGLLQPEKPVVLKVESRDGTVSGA
% is set by controls: 0 for no effect and ±100 for the full control effect.

| SMILES | AC50 | activity, negative = inhibition |
| --- | --- | --- |
| OCCCNCc1ccccn1 | – | -7.75% [at 11.4 µM] (inactive) |
| Cc1cc(NC(=O)Nc2ccc3c(ccn3C)c2)sn1 | 12.6 µM (active) | – |
| Cc1ccc(-c2c3c(nc4sc(C(N)=O)c(N)c24)CCC3)cc1 | – | 0.806% [at 2.29 µM] (inactive) |
| CCOC(=O)N/N=C\c1ccc([N+](=O)[O-])o1 | – | -11.7% [at 2.29 µM] (inactive) |
| Clc1ccc(-c2nnc(-c3ccccc3)c(N3CCSCC3)n2)cc1 | inactive | – |
| Cn1cnc([N+](=O)[O-])c1SCC(=O)O | – | -11.5% [at 11.4 µM] (inactive) |
| O=C(COc1ccc(Cl)cc1)N(Cc1ccccc1)c1ccccn1 | 22.4 µM (active) | – |
| O=C(O)CCC(=O)N1CCOc2ccc(Cl)cc21 | inactive | – |
| O=C(Nc1ccccc1)N1CCSc2cc(Cl)ccc21 | inactive | – |
| Cc1ccc(SCCNC(=S)Nc2ccc(C)c(C)c2)cc1 | 6.31 µM (active) | – |
| C[C@@H]1[C@H]2CC[C@@H]3[C@@H]4CC=C5C[C@@H](N(C)C)CC[C@]5(C)[C@@H]4CC[C@@]32CN1C | inactive | – |
| CCN(CC)CCN1C(=O)c2cccc3cc(N)cc(c23)C1=O | – | -14.7% [at 11.4 µM] (inactive) |
| O=C(O)c1ccccc1N/N=C\c1ccnc2ccccc12 | – | -0.0882% [at 2.29 µM] (inactive) |
| Cc1ccc(S(=O)(=O)Nc2nc3ccccc3nc2N2CCc3ccccc3C2)cc1 | 2.82 µM (active) | – |
| CC(N)=NCCCC[C@H](N)C(=O)O | inactive | – |
| CCCOc1cc(N)ccc1C(=O)OCCN(CC)CC | inactive | – |
| COc1cccc(/C=N/NC(=O)C(=O)NCc2cccnc2)c1 | – | -8.44% [at 2.29 µM] (inactive) |
| O=C(SCc1cccc2ccccc12)c1ccc(Cl)cc1 | – | -17.6% [at 11.4 µM] (inactive) |
| OCCNc1nc(SCc2ccccc2)nc2sc3c(c12)CCC3 | – | -25% [at 11.4 µM] (inactive) |
| COc1ccc(C(=O)Nc2ccc(OCC(F)(F)C(F)F)c(C(F)(F)F)c2)cc1OC | inactive | – |
| Cc1ccccc1-c1nccc(NCc2cccnc2)n1 | 3.98 µM (active) | – |
| O=C(O)CC[C@@H](NC(=O)c1ccccc1C(=O)O)C(=O)O | inactive | – |
| O=c1c2ccccc2nc2n1C(CSCc1cccc(C(F)(F)F)c1)CS2 (configuration not stated) | 4.47 µM (active) | – |

| SMILES | AC50 | activity, negative = inhibition |
| --- | --- | --- |
| CCn1c(CCNC(=O)c2ccc(Cl)cc2Cl)n[nH]c1=S | 14.1 µM (active) | – |
| CCc1cc2c(=O)c(-c3nc4ccccc4n3C)c(C)oc2c(CN(CC)CC)c1O | inactive | – |
| COc1ccc(C(C(=O)NC2CCCCC2)N(C(=O)CCCC(=O)Nc2ccccn2)c2ccc3c(c2)OCCO3)cc1 (configuration not stated) | 1.26 µM (active) | – |
| CSc1nc(C)c(CCOC(=O)c2ccccc2)c(=O)[nH]1 | inactive | – |
| Cc1ccc[n+](CC(=O)c2cc3ccccc3oc2=O)c1 | – | -4.17% [at 2.29 µM] (inactive) |
| N#C/C(=C\c1ccc(O)c(O)c1)C(=O)NCCc1ccccc1 | 3.98 µM (active) | – |
| O=P(Cc1cc[n+]([O-])cc1)(c1ccccc1)c1ccccc1 | 14.1 µM (active) | – |
| Cc1ccc(OCC(O)CNC(=O)c2ccccc2C(=O)O)cc1 (configuration not stated) | 28.2 µM (active) | – |
| O=C(COC(=O)c1cccc(S(=O)(=O)N2CCN(c3ccccc3)CC2)c1)NCc1ccco1 | 12.6 µM (active) | – |
| Cc1cc(OC(=O)c2ccccc2Cl)cc(=O)n1C | inactive | – |
| Cc1nc2cnc(N(C)C)nc2n(CCC#N)c1=O | inactive | – |
| CC(C)[C@@H]1NC(=O)[C@H](CCCCN)NC(=O)[C@H](Cc2c[nH]c3ccccc23)NC(=O)[C@H](Cc2ccc(O)cc2)NC(=O)[C@H](C)N(C)C(=O)[C@H](Cc2ccccc2)NC1=O | 3.98 µM (active) | – |
| Cc1noc(C)c1-c1nc(N2CCOCC2)c2ccccc2n1 | 6.31 µM (active) | – |
| N[C@@H](C(=O)O)c1ccc(C(=O)O)c(C(=O)O)c1 | inactive | – |
| CN(C)S(=O)(=O)Oc1cccc(C(=O)Nc2ccc(Cl)c(Cl)c2)c1 | 25.1 µM (active) | – |
| Cc1nc(SCC(=O)Nc2c(C)n(C)n(-c3ccccc3)c2=O)nc(C)c1C | – | -4.78% [at 11.4 µM] (inactive) |
| CCc1nc(SCC(=O)NNC(=O)C2CCCCC2)c2ccccc2n1 | inactive | – |
| COc1ccc(CNC(=O)c2csc(Cc3ccc(OC)cc3)n2)cc1 | 3.16 µM (active) | – |
| Cc1nc(NS(=O)(=O)c2ccc(Br)cc2)c2c3c(sc2n1)CCC3 | 11.2 µM (active) | – |
| CCOC(=O)CCCN | – | -12.7% [at 11.4 µM] (inactive) |
| COc1ccc(C2C(=O)N(CCc3ccccc3)CC(=O)N2C2CCCC2)cc1 (configuration not stated) | 6.31 µM (active) | – |
| Cn1c(SCC(=O)NC2CC2)nnc1-c1cccc(NC(=O)c2ccccc2F)c1 | 12.6 µM (active) | – |
| NC[C@H](O)C1CCCCCCC1 | inactive | – |

| SMILES | AC50 | activity, negative = inhibition |
| --- | --- | --- |
| CCOc1ccc(C(=O)Cc2cc(OC)c(OC)cc2[N+](=O)[O-])cc1 | 7.94 µM (active) | – |
| C=C(C)C1Cc2nc(N)nc(C)c2C1 (configuration not stated) | inactive | – |
| COc1ccc(Oc2ncc3nc(-c4ccc(F)cc4)c(=O)n(C)c3n2)cc1 | 3.98 µM (active) | – |
| Cn1c(=O)c(-c2cccs2)nc2cnc(Oc3ccccc3)nc21 | inactive | – |
| COc1cccc(OC)c1C(=O)NC(=S)N1CCN(c2ccc(C(F)(F)F)cc2[N+](=O)[O-])CC1 | – | -16.4% [at 2.29 µM] (inactive) |
| Cc1ccccc1-c1cncnc1NC1CCNCC1 | 15.8 µM (active) | – |
| COc1cccc(-c2nc(NCCc3c[nH]c4ccc(OC)cc34)c3ccccc3n2)c1 | 2 µM (active) | – |
| C#CCCCO/N=C1/C[C@@H](O)[C@@H](O)[C@@H]2[C@@H]3C(=O)N([C@@H](C)c4ccccc4)C(=O)[C@H]3CC[C@@H]12 | 3.98 µM (active) | – |
| COc1ccc(CN(C(=O)Cc2cccs2)C(C(=O)NC2CCCC2)c2ccncc2)cc1 (configuration not stated) | 1 µM (active) | – |
| Cc1ccc(-n2ncc3c(=O)n(CC(=O)NCC4CCCO4)cnc32)cc1 (configuration not stated) | inactive | – |
| CN(C)C(=O)c1ccc(-c2nccc(NCc3cccnc3)n2)cc1 | 15.8 µM (active) | – |
| Clc1ccc(/C=N/c2c(-c3ccc(Cl)cc3)nc3n2CCS3)cc1 | – | -12.1% [at 2.29 µM] (inactive) |
| CC(=O)NCCNc1nc(-c2ccc(C(=O)N(C)C)cc2)nc2ccccc12 | inactive | – |
| CCCCCNCc1cccc(Br)c1 | inactive | – |
| NS(=O)(=O)c1ccc(NCc2cnc3ccccc3n2)cc1 | – | -7.19% [at 11.4 µM] (inactive) |
| CCCn1c(=O)c2[nH]c(C3CCCC3)nc2n(CCC)c1=O | inactive | – |
| O=C(Cn1cnc2ccccc21)NC(c1ccccc1)c1ccccc1 | 7.94 µM (active) | – |
| COc1ccccc1C1/C(=C(/O)c2ccccc2)C(=O)C(=O)N1CCO (configuration not stated) | inactive | – |
| Cc1cccc(CCNc2nc3ccccc3n3nnnc23)c1 | inactive | – |
| Cc1ccccc1Cn1nc(C)c(NC(=O)c2sc3ccccc3c2Cl)c1C | 11.2 µM (active) | – |
| CCOC(=O)COc1c(OC)cc(Cl)cc1C1Nc2ccccc2C(=O)N1c1ccc(F)cc1 (configuration not stated) | inactive | – |
| O=C(c1ccccc1)c1c[nH]c(C(=O)NCc2cccnc2)c1 | 4.47 µM (active) | – |
| CCC(Sc1nc2cc3c(cc2c(=O)n1Cc1ccco1)OCO3)C(=O)Nc1cccc(OC)c1 (configuration not stated) | 1.26 µM (active) | – |

| SMILES | AC50 | activity, negative = inhibition |
| --- | --- | --- |
| CC(C)N=c1cc2n(-c3ccc(Cl)cc3)c3ccccc3nc-2cc1Nc1ccc(Cl)cc1 | – | -8.96% [at 25.6 µM] (inactive) |
| Cc1ncc(N=Nc2ccccc2Cl)c(-c2ccccc2)n1 | inactive | – |
| Cc1cc(=O)oc(C)c1C(=O)N1CCCCC1 | inactive | – |
| Clc1ccccc1-c1ccc2ncnc(NCCN3CCOCC3)c2c1 | 5.01 µM (active) | – |
| COc1ccc(O)c(/C=N/NC(=O)CSc2nnc(C)n2-c2ccccc2)c1 | 7.94 µM (active) | – |
| c1ccc(CN2CC[C@@H](CNc3ncnc4ccccc34)C2)cc1 | – | -19.3% [at 11.4 µM] (inactive) |
| O=C(O)Cc1ccc(O)c(O)c1 | inactive | – |
| COc1ccc(-c2cc(C(F)(F)F)nc(NCc3cccnc3)n2)cc1 | 4.47 µM (active) | – |
| CCNc1ncc2nc(-c3ccccc3)c(=O)n(Cc3cccc(OC)c3)c2n1 | 10 µM (active) | – |
| O=C(COc1ccc(Cl)cc1)NCCC1=CCCCC1 | – | -14.7% [at 11.4 µM] (inactive) |
| Cn1cccc1C(=O)N1CCC[C@@]2(CCN(Cc3nccs3)C2)C1 | 15.8 µM (active) | – |
| CCCC(CCC)C(=O)NNc1cc(=O)c2c(=O)n(C)c(=O)n(C)c2[nH]1 | inactive | – |
| Nc1ccc(Oc2ccc3nc(-c4ccccc4)c(-c4ccc([N+](=O)[O-])cc4)nc3c2)cc1 | 3.55 µM (active) | – |
| Cc1ccc(C)n1CCN1CCN(CC(=O)Nc2cc(C(F)(F)F)ccc2Cl)CC1 | 25.1 µM (active) | – |
| COc1cccc(/C=N/NC(=O)c2cc(-c3cccn3C)n[nH]2)c1 | – | -9.54% [at 2.29 µM] (inactive) |
| Clc1ccc(C(c2nnnn2C2CCCC2)N2CCN(Cc3ccncc3)CC2)cc1 (configuration not stated) | 2 µM (active) | – |
| O=C(N/N=C/C1C(c2ccccc2)C1(Cl)Cl)c1cccc(Br)c1 (configuration not stated) | 12.6 µM (active) | – |
| O=C1C2ON(c3ccccc3)C(c3ccncc3)C2C(=O)N1c1ccccc1 (configuration not stated) | 14.1 µM (active) | – |
| O=C(CCc1ccccc1)Nc1ncn[nH]1 | inactive | – |
| O=C(Cc1ccc(-n2c(=O)[nH]c3ccccc3c2=O)cc1)N1CCN(c2cccc(Cl)c2)CC1 | 3.16 µM (active) | – |
| COc1cccc(N=c2oc3c(C)ncc(CO)c3cc2C(N)=O)c1 | 17.8 µM (active) | – |
| CC(=O)Oc1cc(C(C)C)c(OCCN(C)C)cc1C | inactive | – |
| COCC(=O)N1CCC2(CCN(Cc3ccccc3OC)CC2)CC1 | inactive | – |
